Assay outcomes (PubChem)
Shown are actives, neighbours in structure and some others; about 2.1% of the full set was active somewhere.
p53 PUMA act = mutant p53 pathway reactivation | SW480 PUMA-promoter luciferase | hit rate 1.5% among 28,000 | activation, % at 9.98 µM; in the data active means activation above about 52%
STK33 kin inh = human STK33 kinase inhibition. hit rate 0.44% among 27,000. Q9BYT3. inhibition, % at 12.5 µM. ADP-Glo luminescence, MBP substrate. AID 2322; in the data active means inhibition above about 20%
ID4 binder = ID4 (human) binding; P47928; small molecule microarray, Flag-ID4 binding, fluorescence F/B; calls only; hit rate 1.2% among 31,000; call rule not given here;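 further: a binder raises fluorescence above local background on the spot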
Target sequence (P47928 whole entry, looked up): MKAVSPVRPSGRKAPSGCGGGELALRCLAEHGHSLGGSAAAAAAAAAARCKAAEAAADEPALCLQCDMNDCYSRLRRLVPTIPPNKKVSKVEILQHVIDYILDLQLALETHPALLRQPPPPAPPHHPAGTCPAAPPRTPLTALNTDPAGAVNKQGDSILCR
* = called active by the depositor.

How did NC(=O)[C@@H]1[C@H]2C(=O)O[C@H](c3ccccc3)[C@H](c3ccccc3)N2[C@H](c2ccc(OCCO)cc2)[C@@]12C(=O)Nc1ccc(C#CC3(O)CCCCCC3)cc12 do in these assays?
STK33 kin inh: 22*; ID4 binder: inactive

What do the screens show for `Cc1ccc(NC(=O)CN(c2cccc(F)c2)S(C)(=O)=O)cc1`?
p53 PUMA act: 0; STK33 kin inh: 5; ID4 binder: inactive

What do the screens show for `COC(=O)c1cc(O)c(C(=O)c2c(O)cccc2C(=O)O)c(O)c1`?
STK33 kin inh: 94*; ID4 binder: inactive

What do the screens show for `OC(CSc1nccc(-c2ccc3c(c2)OCCO3)n1)C(F)(F)F` (stereo not given)?
p53 PUMA act: inconclusive; ID4 binder: inactive

Results for CC1CCC/C=C2\C(=O)C=CC3OC(/C=C/C=C/C=C/C(=O)O)=C(C(=O)O1)C23 (stereo not given) ?
STK33 kin inh: -5

What do the screens show for `O=C(CSc1nc(-c2ccc(Cl)cc2)cc(C(F)(F)F)n1)c1cccc([N+](=O)[O-])c1`?
p53 PUMA act: 12; STK33 kin inh: -1; ID4 binder: inactive

Results for Cn1c(SCC(=O)Nc2ccnc3ccccc23)nnc1-c1ccncc1 ?
p53 PUMA act: -28; STK33 kin inh: -2; ID4 binder: active

How did Cc1cc(C)c(OCC(=O)Nc2ccccc2-c2nc3ccccc3s2)c(Br)c1 do in these assays?
p53 PUMA act: -15; STK33 kin inh: -1; ID4 binder: inactive

Results for CN(CC(=O)Nc1ccc(Nc2ccccc2)cc1)S(=O)(=O)c1cc(Cl)ccc1Cl ?
p53 PUMA act: -16; STK33 kin inh: -5; ID4 binder: inactive

Results for C[C@@H]1CN([C@H](C)CO)C(=O)c2cc(NS(C)(=O)=O)ccc2O[C@H]1CN(C)Cc1ccccc1 ?
p53 PUMA act: 0; ID4 binder: inactive

How did O=C1O[C@@H](c2ccccc2)[C@@H](c2ccccc2)N2[C@@H](c3ccc(OCCO)cc3)[C@]3(C(=O)Nc4ccccc43)[C@@H](C(=O)N3CCCCCCC3)[C@H]12 do in these assays?
STK33 kin inh: 15; ID4 binder: active

How did CC1C[C@@]23CC4C(C)(C)[C@@]5(C[C@]4(CN2C1=O)N(C)C3=O)C(=O)Nc1c5ccc2c1C(=O)CC(C)(C)O2 (stereo not given in full) do in these assays?
STK33 kin inh: -2

Results for Nc1nnc(SCC(=O)c2ccc3ccccc3c2)s1 ?
p53 PUMA act: 95*; STK33 kin inh: -2; ID4 binder: inactive

What do the screens show for `Cc1ccc(S(=O)(=O)N[C@@H]2CCCN(Cc3ccc(OCCO)cc3)C2)cc1`?
ID4 binder: active

Results for O=C(CC1(O)C(=O)Nc2c(C(F)(F)F)cccc21)c1ccco1 (stereo not given) ?
p53 PUMA act: -10; STK33 kin inh: -1; ID4 binder: inactive

Results for CC(Oc1ccc(C(C)(C)C)cc1)c1nc(-c2cccnc2)no1 (stereo not given) ?
p53 PUMA act: -14; STK33 kin inh: 0; ID4 binder: inactive

How did COc1ccc2c(C)nc(Nc3nc(C)cc(=O)[nH]3)nc2c1 do in these assays?
p53 PUMA act: 73*; STK33 kin inh: 2; ID4 binder: inactive

What do the screens show for `COc1ccc2oc3ccccc3c(=O)c2c1`?
STK33 kin inh: 61*

What do the screens show for `Cc1ccc(OCC(=O)Nc2ccccc2C#N)cc1C`?
p53 PUMA act: 83*; STK33 kin inh: -1; ID4 binder: inactive

What do the screens show for `C[C@@H]1CN([C@@H](C)CO)S(=O)(=O)c2ccc(C3=CCCC3)cc2O[C@H]1CN(C)C(=O)Nc1ccc2c(c1)OCO2`?
ID4 binder: active

How did Cc1cc(C)c(N=C(NN)N(C)C)cc1C do in these assays?
STK33 kin inh: -2

Results for Cc1ccc2nc(-c3ccc(NC(=O)CN4C(=O)c5ccccc5C4=O)cc3)sc2c1 ?
p53 PUMA act: 19; STK33 kin inh: 1; ID4 binder: inactive

Results for NCCCCCNC(=O)[C@@H]1C[C@@H]2C(=O)NCC(=O)N2[C@@H]1c1cccc(OCCO)c1 ?
STK33 kin inh: -1; ID4 binder: active

What do the screens show for `COc1ccc(NC(=O)C(Cc2ccccc2)N2C(=O)c3ccccc3C2=O)cc1` (stereo not given)?
p53 PUMA act: 3; STK33 kin inh: 3; ID4 binder: inactive

What do the screens show for `COC(=O)c1ccccc1NC(=O)CNC(=O)c1ccccc1`?
p53 PUMA act: -9; STK33 kin inh: -3; ID4 binder: inactive

How did Cc1ccc(NS(=O)(=O)c2cc(C(=O)Nc3ccccc3C(=O)N3CCCC3)ccc2C)c(C)c1 do in these assays?
p53 PUMA act: -7; STK33 kin inh: 9; ID4 binder: inactive

What do the screens show for `O=C(O)COc1cccc(-c2nc3ccccc3s2)c1`?
p53 PUMA act: -43; STK33 kin inh: -2; ID4 binder: inactive

Results for CC(C)(C)c1ccccc1NC(=O)c1cccc(Cn2cc(Cl)cn2)c1 ?
p53 PUMA act: -3; ID4 binder: inactive

Results for O=c1cc(-c2ccc(O)c(O)c2)oc2cc(O)cc(O)c12 ?
STK33 kin inh: 78*

How did C[C@H](CO)N1C[C@H](C)[C@@H](CN(C)Cc2ccccc2F)Oc2ncc(C3=CCCCC3)cc2C1=O do in these assays?
ID4 binder: inactive

What do the screens show for `CS(=O)(=O)N(CC(=O)Nc1ccc(I)cc1)C1CCCCC1`?
p53 PUMA act: 8; STK33 kin inh: 5; ID4 binder: inactive

What do the screens show for `Cc1ccc2c(C(=O)Nc3sc4c(c3C(N)=O)CCCCC4)cc(-c3ccccn3)nc2c1C`?
p53 PUMA act: 6; STK33 kin inh: 6; ID4 binder: active

Results for O=C1O[C@@H](c2ccccc2)[C@@H](c2ccccc2)N2[C@@H](c3ccc(OCCO)cc3)[C@]3(C(=O)Nc4ccc(C#CCCO)cc43)[C@@H](C(=O)N3CCCCCCC3)[C@H]12 ?
STK33 kin inh: 14

What do the screens show for `C[C@H](CO)N1C[C@H](C)[C@H](CN(C)S(C)(=O)=O)Oc2c(NC(=O)Nc3ccc4c(c3)OCO4)cccc2C1=O`?
p53 PUMA act: 7

How did C[C@@H]1CCCCO[C@H](CN(C)S(=O)(=O)c2cn(C)cn2)[C@@H](C)CN([C@H](C)CO)C(=O)c2cc(NS(C)(=O)=O)ccc2O1 do in these assays?
p53 PUMA act: 3; STK33 kin inh: 3; ID4 binder: inactive

How did Cc1c(NC(=S)NCCc2c[nH]c3ccccc23)c(=O)n(-c2ccccc2)n1C do in these assays?
p53 PUMA act: 2; STK33 kin inh: 0; ID4 binder: active

How did C/C(=C\Cc1c(O[C@@H]2O[C@H](CO)[C@@H](O)[C@H](O)[C@H]2O)ccc2ccc(=O)oc12)CO do in these assays?
p53 PUMA act: -36; STK33 kin inh: -7; ID4 binder: inactive

What do the screens show for `Cc1cccnc1NCC(O)COc1ccccc1` (stereo not given)?
p53 PUMA act: 25; STK33 kin inh: 2; ID4 binder: active

What do the screens show for `Cc1cc(C(=O)NCc2ccco2)c2cc(F)ccc2n1`?
p53 PUMA act: -4; STK33 kin inh: 0; ID4 binder: inactive

How did COc1ccc(C#Cc2ccc3c(c2)[C@]2(C(=O)N3)[C@H](c3ccccc3OCCO)N3[C@H](c4ccccc4)[C@H](c4ccccc4)OC(=O)[C@H]3[C@@H]2C(=O)N2CCN(c3ncccn3)CC2)cc1 do in these assays?
STK33 kin inh: 10; ID4 binder: inactive

What do the screens show for `C=CCC1OC(=O)CCNC(=O)C(C)N(C)C(=O)C(C(C)C)N(C)C(=O)C(C(C)CC)NC(=O)C2CCCN2C1=O` (stereo not given)?
STK33 kin inh: -1

Results for Cc1occc1C(=O)Nc1sc2c(c1C(=O)NCc1cccnc1)CCCC2 ?
p53 PUMA act: 18; STK33 kin inh: 4; ID4 binder: active

What do the screens show for `O=C(CSc1nc2ccccc2s1)Nc1ccc(N2CCOCC2)c(Cl)c1`?
p53 PUMA act: 0; STK33 kin inh: -4; ID4 binder: inactive
